Bioassay records from PubChem BioAssay.
IMPase Li inh = qHTS Assay for Identifying the Cell-Membrane Permeable IMPase Inhibitors: Potentiation with Lithium; CHO-M1 cells, IP1 TR-FRET (IP-One), carbachol + lithium; Potency, µM (doses to about 59.4 µM), for inactives: at the top dose activity, negative = IMPase inhibition, most hits filed as inhibitors; 0.35% of 210,000 active; AID 1457, 2008;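 note: IP1 builds up when IMPase is blocked and the TR-FRET signal falls; potency is the fitted concentration of half-maximal effect; plate controls were basal vehicle for no effect and high inhibitor control for full effect; nearly all actives have a fitted effect of over 50% in size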
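Steps: plate 2000 CHO-M1 cells per well and culture 16–30 h; add compound and lithium; incubate 30 min, 37C; add d2-IP1 tracer and Eu cryptate anti-IP1 antibody in lysis buffer; read after 10 min at room temperature.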
IMPase inh = qHTS Assay for Identifying the Cell-Membrane Permeable IMPase Inhibitors; Inositol monophosphatase 1 (Rattus norvegicus), P97697; CHO-M1 cells, IP1 accumulation, HTRF TR-FRET ratio; inhibition (IP1 accumulation), % at 46.1 µM; 120,000 tested, under 10 active; AID 901, 2007; active = well fitted curve in the direction sought with a large enough effect in the signal ratio, not every such curve was filed as active; inconclusive = small, poorly fitted or top-dose-only effect, or a change in a side signal; inactive = no such curve, though single readings can be large or run the other way; the % refers to the signal ratio;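 note: cells stimulated with carbachol in lithium chloride buffer; plate controls were DMSO basal wells for no effect and reference inhibitor wells for full effect; higher means more IMPase inhibition seen as more IP1 and lower FRET ratio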
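Carbachol-driven Gq signalling in CHO-M1 cells (2000/well) generates IP1. Compounds that block IMPase raise IP1 and so reduce the FRET signal from Eu-anti-IP1 and d2-IP1 after a 10 min room-temperature lysis.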
HttQ103 aggreg = qHTS Multiplex Assay to Identify Dual Action Probes in a Cell Model of Huntington: Aggregate Formation (GFP); PC12 HttQ103-GFP aggregates, Acumen cytometry, 40 h; 1.1% of 220,000 active; Potency, µM (highest dose often 46.1 µM), inactives show top-dose activity change, negative = inhibition, actives largely listed as inhibitors; note: potency is the fitted concentration of half-maximal effect; % is set by controls: 0 for no effect and ±100 for the full control effect; nearly all actives have a fitted effect of over 60% in size
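Multiplexed with ATP-based cell death, this channel scores GFP aggregates in PC12 cells expressing inducible HTTex1-Q103-GFP. Induction used 100 nM tebufenozide; compounds were tested in concentration series.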
HPGD block = qHTS Assay for Inhibitors of HPGD (15-Hydroxyprostaglandin Dehydrogenase). 15-hydroxyprostaglandin dehydrogenase [NAD(+)] (Homo sapiens), P15428. purified HPGD, NADH fluorescence kinetic, PGE2 substrate. Potency, µM, without a hit: top-dose activity change, negative = inhibition, hits mostly inhibitors. 4.3% of 150,000 active. AID 894, 2007; active = well fitted inhibition curve with a large enough effect, not every such curve was filed as active; inconclusive = small, poorly fitted or top-dose-only effect, or another doubt; inactive = no such curve, though single readings can be large or run the other way; note: potency is the fitted concentration of half-maximal effect; % is set by controls: 0 for no effect and ±100 for the full control effect
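20 nM HPGD preincubated 15 min at room temperature with compound in 50 mM Tris-HCl pH 8, 0.01% Tween 20. Started with 1 mM NAD+ and 30 uM prostaglandin E2; NADH fluorescence (360/450 nm) read 5 times over 30-s intervals, last minus first.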
ALDH1A1 inh = qHTS Assay for Inhibitors of Aldehyde Dehydrogenase 1 (ALDH1A1); Purified ALDH1A1, NADH fluorescence, propionaldehyde substrate; Aldehyde dehydrogenase 1A1 (Homo sapiens), P00352; Potency, µM (series often up to 75.3 µM), inactives show at the top dose activity, negative = inhibition, most hits filed as inhibitors; 7.3% of 220,000 active; AID 1030, 2008; active = well fitted inhibition curve with a large enough effect, not every such curve was filed as active; inconclusive = small, poorly fitted or top-dose-only effect, or another doubt; inactive = no such curve, though single readings can be large or run the other way;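 note: potency is the fitted concentration of half-maximal effect; plate controls were no enzyme wells and a reference inhibitor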
Target sequence (P00352 whole entry, looked up): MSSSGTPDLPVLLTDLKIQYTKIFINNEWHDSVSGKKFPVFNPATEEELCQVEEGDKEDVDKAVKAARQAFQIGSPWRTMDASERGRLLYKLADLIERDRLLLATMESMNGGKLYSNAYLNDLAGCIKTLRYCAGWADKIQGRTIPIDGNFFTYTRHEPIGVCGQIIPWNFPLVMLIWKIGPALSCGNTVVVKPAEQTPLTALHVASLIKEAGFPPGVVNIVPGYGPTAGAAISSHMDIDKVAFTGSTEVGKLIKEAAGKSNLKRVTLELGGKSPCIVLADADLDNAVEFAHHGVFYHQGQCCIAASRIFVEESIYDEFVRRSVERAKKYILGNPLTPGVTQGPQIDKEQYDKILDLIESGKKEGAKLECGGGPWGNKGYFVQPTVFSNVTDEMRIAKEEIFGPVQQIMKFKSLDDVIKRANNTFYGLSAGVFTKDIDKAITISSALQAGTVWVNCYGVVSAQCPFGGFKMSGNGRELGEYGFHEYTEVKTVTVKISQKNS
HTT cytoprotect = qHTS Multiplex Assay to Identify Dual Action Probes in a Cell Model of Huntington: Cytoprotection (ATP); 0.14% of 230,000 active; PC12 HTT-Q103 induced, cytoprotection, ATP luminescence, 40 h; Potency, µM (series often up to 56.4 µM), inactives show cytoprotection (ATP increase), usual class: activators; AID 1471, 2008; note: potency is the fitted concentration of half-maximal effect; % of control where 0% means no effect; nearly all actives have a fitted effect of over 45% in size
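Quantitative HTS on tebufenozide-induced (100 nM) PC12 cells expressing HTTQ103 exon 1–GFP; compounds tested as a concentration series; survival measured via cellular ATP.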
* hit, by the source's call; ? = inconclusive; · = not tested or not shown; [ ] = remark or other dose. Most compounds without a hit are left out; they make up all but 9.4% or so of the library. Unless noted, calls come from the whole dose curve; as a rule, active = well fitted curve in the direction sought with a large enough effect; inconclusive = small, poorly fitted or top-dose-only effect, or another doubt; inactive = no such curve, though single readings can be large; an effect the other way counts as inactive or inconclusive.

SMILES	IMPase Li inh	IMPase inh	HttQ103 aggreg	HPGD block	ALDH1A1 inh	HTT cytoprotect
COc1cc(/C=N/N2C(=O)CSC2=S)ccc1O	20%[38.3 µM]	10	7%	-18%	28µM*	0%
CC(C)c1ccc(NCCC(=O)c2ccc(Br)cc2)cc1	12%	0	-5%	-8%	4µM*	15%[10 µM]
c1cncc(-c2nn[nH]n2)c1	4%[38.3 µM]	3	-14%	-12%	4%	1%
COc1cccc(-c2nc(NCCN3CCOCC3)c3ccccc3n2)c1	16%	·	·	·	2%	-40%
CCC(=O)Oc1ccc(C2Nc3ccccc3-c3nnc(SC)nc3O2)cc1 (stereo not drawn)	·	4	·	·	·	·
COc1ccccc1Nc1nnc(SCC(=O)N2CC(=O)Nc3ccccc32)s1	·	-3	10%	·	-3%	2%[10 µM]
CCOc1ccc(NC(=O)CSc2nnc3scc(-c4ccccc4)n23)cc1	·	-6	·	·	·	·
COc1cccc2cc(C(=O)NCc3ccco3)c(=O)oc12	11µM*	·	9%	-26%	?	14%[10 µM]
COC(=O)c1c(CSc2ccc(C)c(C)c2)noc1C(=O)NCc1ccc(OC)cc1	34%[38.3 µM]	-3	-13%	7.1µM*	?	-5%
OCC1(Cc2ccccc2)CCN(Cc2ccc(-c3ccco3)cc2)CC1	20%	·	-4%[9.22 µM]	·	?	0%[10 µM]
CCn1c(CNC(=O)c2cccs2)nnc1SCC(=O)NCCc1ccccc1	11%	-3	-2%	-16%	7%	-9%[0.074 µM]
COCCNC(=O)/C(C#N)=C/c1cccc(NC(=O)c2ccccc2Cl)c1	7%	10	-21%	?	16µM*	14%[10 µM]
COc1ccc(S(=O)(=O)N(C)CC(=O)NCc2ccco2)cc1	-13%[38.3 µM]	-4	9%	-19%	35µM*	9%
Cc1ccc(C)c(C(=O)CSc2n[nH]c(-c3ccncc3)n2)c1	·	-5	6%	·	5µM*	-5%
O=c1cnc2cnc(OCc3ccccc3)nc2n1Cc1ccc(F)cc1	17%	·	·	32µM*	?	-241%
O=C(O)C(Oc1ccc2ccc(=O)oc2c1)c1ccccc1 (stereo not drawn)	13%	·	·	-14%	?	?
CCC1(C)Cc2c(C#N)c(N)sc(=S)c2CO1 (stereo not drawn)	-21%[38.3 µM]	-5	-1%	28µM*	10µM*	-33%
COc1cc(C=NCC2OCCc3ccccc32)cc(OC)c1 (stereo not drawn)	-5%	·	1%	-2%	22µM*	14%[10 µM]
Cc1ccc2[nH]c(=O)c(COC(=O)C3CCCCC3)cc2c1	·	·	2%[9.22 µM]	·	·	14%[10 µM]
Cc1ccc2oc(-c3ccc(NC(=O)CCC(=O)O)cc3)nc2c1	·	-5	·	·	·	·
Cc1ccc(C)c(N2CCN(C(c3ccc(F)cc3)c3nnc(-c4ccccc4)o3)CC2)c1 (stereo not drawn)	·	4	·	·	·	·
Cc1nc(N)sc1C(=O)NN	·	·	-39%[9.22 µM]	·	25µM*	-63%[10 µM]
Cc1ccccc1C(=O)c1c[nH]c(C(=O)NCc2ccco2)c1	-2%[38.3 µM]	4	?	-17%	20µM*	-24%
CC(=O)c1ccc(CCCCCCCCCC(=O)O)s1	?	?	3%	-17%	20%	5%
CC(CCc1ccccc1)NC(=O)CN1CCSc2ccccc21 (stereo not drawn)	-7%	·	22%	·	13µM*	-5%
